High-throughput results as filed in PubChem BioAssay.
Cruzain inh Det: qHTS Assay for Promiscuous and Specific Inhibitors of Cruzain (with detergent). Cruzipain (Trypanosoma cruzi), P25779. Potency, µM, inactives show max response, negative = inhibition, most hits filed as inhibitors. 200,000 compounds, 0.43% hits. purified cruzain, Z-FR-AMC fluorescence, 0.01% Triton;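 note: plate controls were neutral wells for no effect and buffer without enzyme for full effect; nearly all actives have a fitted effect of over 40% in size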
Target sequence (P25779 123-467 limits assumed): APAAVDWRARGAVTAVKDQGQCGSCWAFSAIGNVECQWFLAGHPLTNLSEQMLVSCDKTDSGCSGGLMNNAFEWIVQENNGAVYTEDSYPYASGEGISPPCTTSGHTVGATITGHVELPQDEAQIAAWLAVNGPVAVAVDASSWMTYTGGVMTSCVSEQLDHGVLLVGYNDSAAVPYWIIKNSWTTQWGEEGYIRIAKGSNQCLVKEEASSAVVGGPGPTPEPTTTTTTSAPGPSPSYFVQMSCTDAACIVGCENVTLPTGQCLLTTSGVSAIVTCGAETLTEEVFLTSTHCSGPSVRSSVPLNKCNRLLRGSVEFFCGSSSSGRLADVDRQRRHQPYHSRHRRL
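Detergent-containing run (0.01% Triton X-100) in acetate buffer pH 5.5 with 5 mM DTT: enzyme at 1.5 nM final, 15 min compound preincubation at room temperature, then 2 uM Z-FR-AMC substrate. Activity taken as 60 s fluorescence increase at 360/450 nm.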
Cruzain noTriton: qHTS Assay for Promiscuous and Specific Inhibitors of Cruzain (without detergent). 200,000 compounds, 2.3% hits. Potency, µM, for the others: max response, negative = inhibition, actives largely listed as inhibitors. purified cruzain, Z-FR-AMC fluorescence, no detergent. Cruzipain (Trypanosoma cruzi), P25779;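 note: plate controls were enzyme without inhibitor for no effect and buffer without enzyme for full effect; nearly all actives have a fitted effect of over 40% in size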
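Detergent-free condition (0.00005% Triton X-100) in acetate buffer pH 5.5 with DTT. 1.5 nM enzyme and compound were pre-mixed 15 min, then 2 uM Z-FR-AMC substrate added; reaction progress from fluorescence change between first and third reads (60 s).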
Starred values were filed as active, the others as inactive; u = inconclusive. Most compounds without a hit are left out; they make up all but 2.4% or so of the library. Calls come from the whole dose curve; as a rule, active = well fitted curve in the direction sought with a large enough effect; inconclusive = small, poorly fitted or top-dose-only effect, or another doubt; inactive = no such curve, though single readings can be large; an effect the other way counts as inactive or inconclusive. Potency is the fitted concentration of half-maximal effect.

SMILES | Cruzain inh Det | Cruzain noTriton
O=C(CCNC(=O)c1ccccc1)Oc1ccc([N+](=O)[O-])cc1 | -22% | 25µM*
CCCC1O[C@@H]2C[C@H]3[C@@H]4CCC5=CC(=O)C=C[C@]5(C)C4[C@@H](O)C[C@]3(C)[C@]2(C(=O)CO)O1 (some centres not stated) | -14% | 13%
Cc1ccc(-c2nnc(Nc3ccc(C(N)=O)cc3)c3ccccc23)cc1S(N)(=O)=O | -8% | -7%
O=C(Oc1ccc(N(Cc2cccs2)C2=NS(=O)(=O)c3ccccc32)cc1)c1ccc(Cl)cc1 | -1% | 32µM*
O=C(c1cccc(F)c1)N1CCC2(CCN(Cc3cc(C(F)(F)F)cc(C(F)(F)F)c3)CC2)CC1 | 6% | -4%
CCCn1ccc2c(OCC(=O)NCc3ccc(C)cc3)cccc2c1=O | -4% | -11%
CS(=O)(=O)N1CCN(c2ccccc2NC(=O)c2ccc(Cl)cc2)CC1 | 1% | -7%
Cc1ccc(-n2nc3cc(C)c(NC(=S)NC(=O)/C=C/c4ccco4)cc3n2)cc1 | -5% | u
Cc1cc(NC(=O)C2CCCN(S(=O)(=O)c3cccc4nsnc34)C2)ccc1Br (configuration not stated) | -2% | -25%
O=C(Nc1ccc(Br)cn1)c1cccc(-c2cc3ccccc3oc2=O)c1 | -12% | u
Cc1sc2nc(SCc3nc4ccccc4[nH]3)n(Cc3ccco3)c(=O)c2c1C | -2% | 32µM*
O=C(Nc1cccc(S(=O)(=O)Nc2ccccc2Cl)c1)c1ccc(N2CCCC2)c([N+](=O)[O-])c1 | -1% | 10µM*
O=C(/C=C/c1ccc(Cl)c([N+](=O)[O-])c1)Nc1ccc(N2CCCC2)cc1 | -27% | 16µM*
CCc1ccccc1NC(=O)CCn1cccn1 | -1% | 9%
Cc1cc(Cl)ccc1OCC(=O)N(Cc1ccc(N(C)C)cc1)CC1CCCO1 (configuration not stated) | -4% | 23%
CCOc1ccc(S(=O)(=O)NCCc2sc(-c3ccc(C)cc3)nc2C)cc1 | -8% | 5%
Nc1ccc2nn(-c3cccc4ccccc34)nc2c1 | -3% | u
CN1CCN(c2ncc3nc(-c4cccs4)c(=O)n(C[C@H]4CCCO4)c3n2)CC1 | -12% | 14%
COc1cccc(CSc2nc3ccncc3n2CC(=O)Nc2ccc(OC)c(OC)c2OC)c1 | -12% | 9%
NCc1ccc(-c2nc3ccccc3o2)cc1 | -2% | 13µM*
O=c1[nH]c(SCc2c(F)cccc2Cl)nc2c1CCCC2 | -3% | 6%
Cc1ccc(Nc2nc3ccccc3s2)c(C)c1 | -9% | -3%
Cc1ccc(NC(=O)/C(=C/c2ccncc2)NC(=O)c2ccccc2)cc1 | -4% | -8%
O=C(Nc1ccc(N2CCCC2)cc1)c1ccc([N+](=O)[O-])cc1Cl | 0% | 10µM*
COC(=O)c1ccc(NC(=O)N2CCN(c3nnc(C)c4c(C)n(-c5ccccc5)nc34)CC2)cc1 | -3% | 20%
SMILES | Cruzain inh Det | Cruzain noTriton
COc1ccc(-c2nn(-c3ccccc3)cc2/C=N/NC(=O)c2cccc(S(=O)(=O)Nc3ccccc3Cl)c2)cc1 | -6% | 7.9µM*
COCc1c(Br)c(C)nc(OCC(=O)N/N=C/c2cc(C)n(-c3ccc([N+](=O)[O-])cc3)c2C)c1C#N | -3% | 32µM*
CCCN(CCC)CCNC(=O)c1cc2c(=O)n(C)c3ccccc3c2n1C | 16µM* | u
COc1ncc2ncc(=O)n(CCc3ccccc3)c2n1 | 1% | 2%
Nc1nc(Nc2cccc(F)c2)nc2ccccc12 | u | 16µM*
O=C(CSc1nc2ccccc2n1Cc1cccc(F)c1)NCc1ccccc1 | -4% | 10%
COc1ccc(OC)c(CNC(=O)c2cc(S(=O)(=O)N3CCC(C)CC3)cn2C)c1 | -5% | u
CCOC(=O)C1(C)C=C(Nc2ccc(OC)cc2)C(=O)N1c1ccc(OC)cc1 (configuration not stated) | 6% | 16µM*
Cc1ccc(-n2cccc2/C=C2/NC(=O)N(CC(=O)Nc3cccc(C)c3)C2=O)cc1 | -4% | 5µM*
CCCCN(CC)CCNC(=O)CN1C(=O)COc2ccc(S(=O)(=O)N3CCOCC3)cc21 | 2% | -3%
CC1=C(C(=O)Nc2ccc(Cl)cc2)C(c2ccccc2)n2ncc(C(=O)Nc3ccccc3)c2N1 (configuration not stated) | -10% | u
Cc1ccc(Cl)cc1NC(=O)CSc1nc2ccccc2c2nc(-c3ccccc3)nn12 | 1% | 0%
Cc1ccc(OCCn2nnc3sc4c(c3c2=O)CCC(C)C4)cc1 (configuration not stated) | 0% | -6%
CCOC(=O)c1cc(C)n(CCc2ccccc2)c1C | -4% | 1%
c1ccc2[nH]c(CSc3nc4ccccc4o3)nc2c1 | -18% | 13µM*
Cc1ccc(-c2cc(C(=O)Nc3cc(C)ccc3C)[nH]n2)c(O)c1 | -1% | 13µM*
CC(C)c1ccc2c(c1)NC(c1ccncc1)=NC(c1cccs1)=N2 | -9% | 2%
Cn1c(C(=O)N2CCN(c3nc4ccccc4s3)CC2)cc2sccc21 | -16% | -22%
CC(C(=O)Nc1cc([N+](=O)[O-])ccc1Cl)N1CCN(c2ccccc2)CC1 (configuration not stated) | -2% | 1%
Cc1cnn(C(=S)NCc2ccc(Cl)cc2)c1 | -29% | -28%
CCSc1nnc(NC(=O)c2cc(-c3ccc(C)c(C)c3O)n[nH]2)s1 | -2% | 4µM*
Cc1cc(-c2csc(NC(=O)c3ccc(=O)n(C)n3)n2)c(C)n1CC1CCCO1 (configuration not stated) | -9% | u
COc1ccccc1CNC(=O)C(NS(=O)(=O)c1ccc2c(c1)CCN2C(C)=O)C(C)C (configuration not stated) | -3% | 4%
CC1=C(C(=O)Nc2ccccc2)C(c2ccc(Br)cc2)n2nc(CCCO)nc2N1 (configuration not stated) | -1% | 20%
Cc1cc(C)nc(NC(=NCCc2c[nH]c3ccccc23)NC(=O)Nc2cccc([N+](=O)[O-])c2)n1 | -3% | 10µM*
SMILES | Cruzain inh Det | Cruzain noTriton
COc1ccccc1CNc1cc(C)nc2nc(-c3ccc(C)cc3)nn12 | -4% | -12%
O=C1CC(N(CCc2ccccc2)C(=S)Nc2ccccc2)C(=O)N1c1ccccc1 (configuration not stated) | -1% | -2%
Cc1cccc(-c2nc(Cn3c(SCc4cc(C)ccc4C)nc4ccncc43)c(C)o2)c1 | -6% | -20%
Cn1nnnc1Sc1ncnc2scc(-c3ccc(F)cc3)c12 | 2% | -3%
CC(/C=C/c1ccc(OCc2ccccc2)cc1)=N\O | -3% | u
O=C(N/N=C/c1cn(-c2ccccc2)nc1-c1cc2ccccc2o1)c1ccccc1Br | -4% | 7.9µM*
COc1ccc(F)cc1S(=O)(=O)NCCc1csc(-c2ccc(Cl)cc2)n1 | -11% | 8%
CCCCN(CC)CCCNC(=O)Cn1ncc2c3ccccc3n(Cc3ccccc3F)c2c1=O | -2% | 6%
Nc1ncnc2nc(N3CCN(CCO)CC3)[nH]c12 | -1% | 0%
CCOc1ccc(NC(=O)Cn2c(=O)n(Cc3ccc(C(=O)NCc4ccc(C)cc4)cc3)c(=O)c3ccccc32)cc1 | -2% | -14%
COc1ccccc1CCNC(=O)c1ccc2c(c1)c(C)c(C)n2Cc1ccc(Cl)cc1 | 3% | 13µM*
CCC(CC)C(=O)Nc1nc(-c2ccc3c(c2)CCN3C(=O)C2CC2)c(C)s1 | -7% | -2%
CC(=O)NCC(=O)OCC(=O)c1ccccc1 | 7% | -4%
CCCC(C)C(=O)Nc1nc(C)c(-c2csc(Nc3cc(OC)ccc3OC)n2)s1 (configuration not stated) | -2% | u
